In the supplement of paper PMC6555819:

Legend:
Experiment in all cases: PBM binding z-score (relative to random genomic background probes); higher = stronger binding; sequences stand for … in GC…GCGATTGACAGCGTAGAATGAAGG
[1] = test system: FXR:RXRa (NR concentration 270 nM, RXRa partner concentration 90 nM)
How it was run: (§1)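 Binding buffer was PBS pH 7.4 with 2% milk, 0.02% Triton X-100, 1 mM DTT, 0.2 mg/mL BSA and 0.4 mg/ml salmon testes DNA. In it, ligand-free nuclear receptor dimers were incubated 1 h on custom Agilent 4×180K protein-binding microarrays carrying double-stranded probes. Antibodies against each partner (one per run) detected binding, and z-scores were calculated against random background probes after regression normalization of scanned fluorescence.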

[2] = test system: LXRa:RXRa (NR concentration 270 nM, RXRa partner concentration 90 nM)
How it was run: as §1

[3] = test system: LXRa homodimer (NR concentration 270 nM)
How it was run: as §1

[4] = test system: LXRb:RXRa (NR concentration 270 nM, RXRa partner concentration 90 nM)
How it was run: as §1

[5] = test system: LXRb homodimer (NR concentration 270 nM)
How it was run: as §1

[6] = test system: PPARa:RXRa (NR concentration 270 nM, RXRa partner concentration 90 nM)
How it was run: as §1

[7] = test system: PPARg:RXRa (NR concentration 180 nM, RXRa partner concentration 90 nM)
How it was run: as §1

[8] = test system: PPARg:RXRa 270nM:90nM, anti-RXR (NR concentration 270 nM, RXRa partner concentration 90 nM)
How it was run: as §1

[9] = test system: PPARg:RXRa 30nM:10nM, anti-RXR (NR concentration 30 nM, RXRa partner concentration 10 nM)
How it was run: as §1

[10] = test system: PPARg:RXRa 90nM:30nM, anti-RXR (NR concentration 90 nM, RXRa partner concentration 30 nM)
How it was run: as §1

[11] = test system: PPARg:RXRa DBDmut IVT, anti-RXR (DBD mutation: RXRa K156A/R161A, NR concentration 270 nM, RXRa partner concentration 90 nM)
How it was run: as §1

[12] = test system: PPARg:RXRa IVT, anti-PPARg (NR concentration 270 nM, RXRa partner concentration 90 nM)
How it was run: as §1

[13] = test system: PPARg DBDmut:RXRa IVT, anti-PPARg (DBD mutation: PPARg1 K132A/R137A, NR concentration 270 nM, RXRa partner concentration 90 nM)
How it was run: as §1

[14] = test system: PPARg DBDmut IVT, anti-PPARg (DBD mutation: PPARg1 K132A/R137A, NR concentration 270 nM)
How it was run: as §1

[15] = test system: PPARg homodimer (NR concentration 180 nM)
How it was run: as §1

[16] = test system: PXR:RXRa (NR concentration 270 nM, RXRa partner concentration 90 nM)
How it was run: as §1

[17] = test system: PXR homodimer (NR concentration 270 nM)
How it was run: as §1

[18] = test system: RARa:RXR (NR concentration 270 nM, RXRa partner concentration 90 nM)
How it was run: as §1

[19] = test system: RARa homodimer (NR concentration 270 nM)
How it was run: as §1

[20] = test system: RARb:RXRa (NR concentration 270 nM, RXRa partner concentration 90 nM)
How it was run: as §1

Sequence	PBM binding z-score [1]	PBM binding z-score [2]	PBM binding z-score [3]	PBM binding z-score [4]	PBM binding z-score [5]	PBM binding z-score [6]	PBM binding z-score [7]	PBM binding z-score [8]	PBM binding z-score [9]	PBM binding z-score [10]	PBM binding z-score [11]	PBM binding z-score [12]	PBM binding z-score [13]	PBM binding z-score [14]	PBM binding z-score [15]	PBM binding z-score [16]	PBM binding z-score [17]	PBM binding z-score [18]	PBM binding z-score [19]	PBM binding z-score [20]
GCTTGTAAATCAAGGTTAAGAAAGACTAAGCTAA	0.61	1.71	0.223	0.926	-0.355	1.56	0.214	0.467	0.122	0.622	0.268	0.664	-0.64	0.161	0.00597	0.564	-0.123	1.05	-0.0975	0.808
CAAACTCGGTCAAGAGGTCAAAGTCCGCTTCCCG	6.2	5.96	6.55	5.13	1.61	5.82	5.83	5.99	3.41	5.47	4.29	5.27	1.06	1.86	4.18	5.89	2.01	6.63	1.95	5.01
CCTACTGGGCCACGAAAGGTCATTGACTCAGTGA	4.14	5.29	4.5	4.65	0.406	5	4.93	4.87	2.71	4.15	5.69	5.8	0.0683	-0.677	2.13	5.15	1.92	5.49	0.622	4.03
TCATATAGGTAAAGGTAAAAGTCGAACGATATGA	0.715	1.06	-0.299	0.926	-0.151	2.1	2.75	3.46	4.13	3.8	3.98	3.36	1.85	1.27	0.454	0.53	0.308	0.709	1.3	0.845
AGAATGAGGTTATTCGTAGATCAGGGAAGAAAGT	2.59	2.61	0.0908	1.87	-0.0255	3.43	1.64	1.83	0.552	1.2	2.54	2.22	0.846	0.521	0.454	1.44	0.494	1.98	0.0936	1.36
CCTAGGTGGTCAAGGTCACACACGCTATAGGTAC	4.58	3.67	1.51	3.57	0.536	4.35	3.72	3.83	1.19	2.85	1.34	3.54	0.368	0.561	4.82	4.24	1.58	4.44	1.3	4.22
CCGACTGGGGCAAGGTTACCATCACGCACAGCCA	0.162	0.447	-0.106	0.674	-1.14	1.79	2.72	3.61	0.851	2.78	3.35	3.48	-0.952	-0.665	0.946	0.175	0.0478	0.822	-0.0498	1.5
GCTGCTAGGTCAGGTTGGTCAGCCAACGGGTACG	1.12	0.345	-0.418	0.336	-0.341	1.36	0.298	1.1	-0.412	0.115	2.43	2.2	-1.3	-1.25	0.608	0.00259	-0.305	0.503	-0.0936	3.2
GCTAGTTGGTCAGTAAAAGGTCACACTCCGGTCG	3.15	4.29	4.97	3.76	0.637	4.19	2.49	4.24	1.86	3.7	1.66	2.87	-0.175	0.207	3.12	4.77	0.877	5.45	1.9	4.3
CTTACTGGGCCATCAGGTCATTGATATCAACGTT	1.85	1.35	1.05	1.68	0.217	3.84	4.85	5.22	2.74	4.87	6.66	6.83	2.49	2.61	1.66	1.94	0.966	2.45	0.185	2.26
TCTTGTAGATCAGCAGGTTAAGACAGCTGGCCAA	0.409	0.423	-0.459	0.114	-0.579	0.79	-0.112	1.46	2.57	2.02	1.91	0.417	0.269	0.156	0.137	0.129	-0.0251	0.309	0.389	0.0665
CCTTACGGATCACTCCAGGTTATAGCATCGGAGT	0.957	3.48	1.36	0.889	0.62	0.155	0.486	-0.0175	-0.194	-0.283	0.299	0.0369	0.0149	0.787	1	0.823	0.761	0.748	1.26	0.105
CAGACTAGGTCAGGGCCAGTATAGGAGGAACGTT	1.14	0.664	-0.52	0.152	-0.575	2.57	3.84	3.65	1.04	2.5	5.95	6.11	0.269	0.382	0.388	0.0784	-0.249	0.723	-0.255	3.12
AGTCAAAGTTCATCTAGGTAAAGTAAGATATGCT	7.01	5.97	5.01	4.24	1.97	5.14	7.07	6.73	3.75	5.54	1.06	3.88	1.43	0.713	3.61	5.45	7.79	4.38	2.12	5.22
